This note sets out measurements from PubChem BioAssay (EPA / NIEHS).

In general, AC50 refers to the midpoint of the concentration-response curve, whichever way the signal moves.

The source made the active and inactive calls. Rule for the calls: active = hit-call score of the fitted dose curve at least 0.9, where 1 is the maximum; inactive = score below 0.9.

Read-out in the assay: growth arrest and DNA damage 45 (GADD45B), GADD45B (gene 4616)
Briefly: LTEA_HepaRG_GADD45B: Life Technologies and Expression Analysis (LTEA) Assay for growth arrest and DNA damage 45 (GADD45B) using HepaRG (AID 2283461). Particulars: mRNA level, 48 h; actives raise or lower the signal. The method, then: LTEA_HepaRG is a cell based, multiplexed-readout assay that uses HepaRG, a human liver cell line, with measurements taken at 48 hours after chemical dosing on a 96-well plate.LTEA_HepaRG_GADD45B is one of 102 assay component(s) measured in the LTEA HepaRG cell culture assay. It is a marker of Cell proliferation, survival, death.Data from the assay component LTEA_HepaRG_GADD45B was analyzed into 1 endpoint. This assay endpoint, LTEA_HepaRG_GADD45B, was analyzed with bidirectional fitting relative to DMSO as the negative control and baseline of activity. Using a type of inducible reporter, measures of mRNA induction for gain or loss-of-signal activity can be used to understand regulation of transcription factor activity. To generalize the intended target to other relatable targets, this assay endpoint is annotated to the mutagenicity response intended target family, where the subfamily is Cell proliferation, survival, death.
A total of 1060 chemcials from the ToxCast library were tested in eight-point concentration-response experiments. Cell culture and cytotoxicity assays were conducted at Thermo Fisher Scientific's Custom Services facility (Madison, WI). A single lot of human HepaRG cells (Thermo Fisher Scientific, Frederick, MD) was used for the cell culture experiments. 96-well format collagen type I coated plates of human HepaRG cells were prepared using established methods. Briefly, cryopreserved HepaRG cells were thawed, plated at a density of approximately 100,000 cells/well in HepaRG Thaw, Plate, and General Purpose media (HPRG770, Thermo Fisher Scientific), and incubated for 48 hours. 0.5% DMSO was selected as vehicle control to balance the requisite need of DMSO in HepaRG cultures to maintain differentiation (for example, baseline metabolism, proportions of hepatocytes vs. cholangiocytes), while enabling further hepatic receptor pathway activation (for example, PXR and CAR) in response to chemical exposure. 48 hours after plating, the culture medium was replaced with HepaRG Serum-Free Incudtion Media. Cells were exposed to each test chemical in duplicate and maintained in CO2 incubators for another 48 hours. Chemical plates were thawed to room temperature and 200x concentrations of treatment groups were prepared. 8-point conentration-reponse curves were made with the highest exposure at 100 uM, followed by half-log dilutions, all in 0.5% DMSO. Each test plate contained variouse controls, induction positive controls (1mM phenobarbital), cytotoxicity positive controls ([…] aflatoxin B1), vehicle controls (0.5% DMSO), and total lysis controls (0.5% DMSO). Cell morphology images were taken using an Essen IncuCyte FLR automated microscope, with six 96-well plates imaged in about 24 minutes. Images were captured and exported and JPEG files. Spent culture media was transfered to black-well plates for the LDH assay, and remaining media was sorted at -80 C for later use. Cells were treated with RLT buffer and frozen until shipped for gene expression analysis. Total RNA was isolated from the cell suspension in 75 uL of Buffer RLT (Qiagen, Germantown, MD 20874) by Quintiles/Expression Analysis (Durham, NC) using a custom isolation procedure. Total RNA from each plate well was transferred to a preamplification plate. Fluidigm's 96.96 Dynamic ArrayTM (Fluidigm, Amsterdam, the Netherlands) technology was used for gene expression analyses by quantitative reverse transcription polymerase chain reaction (qRT-PCR, performed by Quintiles/Expression Analysis, Durham, NC)89. Standard TaqManTM Assays (Applied Biosystems/ThermoFisher Scientific, Foster City, CA) were used to assess the expression of 93 genes selected based on their selectivity and sensitivity to important hepatic receptors known to be modulated by environmental chemicals; importance in human hepatocyte functionality; and hepatotoxicity. […]
On to `O=Cc1ccccc1C=O`, for which the compound was classed as inactive.

Consider `NC=O`, for which the compound was called inactive. As to `CC(=O)CC(c1ccccc1)c1c(O)c2ccccc2oc1=O` (stereo not given), the call was inactive. On the same count and under the same terms, then `CCCCCCC(CCCCCCCCCCC(=O)OCC(COC(C)=O)OC(C)=O)OC(C)=O` (stereo not given), with “inactive”; and `CCCCCCCC(=O)OC`, with “inactive”; and `CCc1nc(N)nc(N)c1-c1ccc(Cl)cc1`, with “inactive”. With `CC(C)c1cccc(C(C)C)c1`, the outcome was inactive. Still for that read-out and setting: to `CC(=O)[C@@]1(O)CC[C@H]2[C@@H]3CCC4=CC(=O)CC[C@]4(C)[C@H]3CC[C@@]21C` belongs “inactive”; to `O=NO`, “inactive”; to `CC(=O)O`, “inactive”. The same measure, in the same setting: then `COC(=O)[C@H]1[C@H]2C[C@@H]3c4[nH]c5cc(OC)ccc5c4CCN3C[C@H]2C[C@@H](OC(=O)c2cc(OC)c(OC)c(OC)c2)[C@@H]1OC`, with “inactive”; and `O=C(O)CC(O)(CC(=O)O)C(=O)O`, with “inactive”. The same measure, in the same setting: then `C=CCc1ccc(OC)c(OC)c1`, with “inactive”; and `CO[C@@H]1COCC[C@@H]1N[C@@H]1CC[C@@](C(=O)N2CCc3ncc(C(F)(F)F)cc3C2)(C(C)C)C1`, with “inactive”.

For `OCC(CO)n1cnc(-c2ccc(F)cc2)c1-c1ccnc(Oc2ccccc2)n1`, the outcome was inactive.

As to `CCCCC(CC)COP(=O)(OCC(CC)CCCC)OCC(CC)CCCC` (stereo not given), the outcome was inactive.

For `NC1CCCCC1`, the result was inactive.

As for `S=c1[nH]c2ccccc2s1`, the compound was called inactive. On the same count and under the same terms, then `c1ccc2occc2c1`, with “inactive”; and `CC(C)OC(=O)C(C)(C)Oc1ccc(C(=O)c2ccc(Cl)cc2)cc1`, with “inactive”; and `CC(C)NCC(O)c1ccc(O)c(O)c1` (stereo not given), with “inactive”. Same read-out and setting: then `CN(C)CCCN(C)CCCN(C)C`, with “inactive”. Consider `Nc1nc(Cl)nc2c1ncn2[C@H]1C[C@H](O)[C@@H](CO)O1`, for which the AC50 was 0.447 µM (active). The same measure, in the same setting: to `O=C(N[C@@H](c1ccccc1)[C@@H]1CCCCN1)c1cccc(C(F)(F)F)c1Cl` belongs 50 µM (active). `CC(C)(C)c1ccccc1`: the result was inactive. In the case of `CC(=O)OCC(COC(C)=O)OC(C)=O`, the compound was classed as inactive.

With `CN(C)CCCN1c2ccccc2Sc2ccc(Cl)cc21`, the concentration at half-maximal activity (AC50) was 89.7 µM (active).

As for `CS(=O)(=O)c1ccc([C@@H](C[C@H]2CCC(=O)C2)C(=O)Nc2cnccn2)cc1Cl`, the compound was called inactive. On to `Oc1ccccc1O`, for which the compound was called inactive. The same measure, in the same setting: to `O=C1O[C@H]([C@H](O)CO)C(O)=C1O` belongs “inactive”. The same measure, in the same setting: to `Cc1ccc(-c2cc(C(F)(F)F)nn2-c2ccc(S(N)(=O)=O)cc2)cc1` belongs “inactive”; to `C#CC(O)C(CC)CCCC` (stereo not given), “inactive”; to `COC(=O)CCCC(=O)OC`, “inactive”. Same read-out and setting: to `O=C(O)c1cccnc1` belongs “inactive”; to `Cc1ccc(C(C)(C)C)c(O)c1`, “inactive”. Consider `O=C1c2c(O)cccc2Cc2cccc(O)c21`, for which the call was inactive. On the same count and under the same terms, then `NC(=Nc1ccccc1)Nc1ccccc1`, with “inactive”. Still for that read-out and setting: to `CC1(C)C(=O)NC(=O)N1CO` belongs “inactive”. Still for that read-out and setting: to `O=[Si]=O` belongs “inactive”; to `CCCCOC(=O)CCCCC(=O)OCCCC`, “inactive”.
